Compound activity deposited in PubChem BioAssay by National Center for Advancing Translational Sciences (NCATS).
G9a block – blocks human histone lysine methyltransferase G9a. hit rate 8.8% among 350,000. Q96KQ7. G9a H3K9 monomethylation, AlphaScreen, 2 h. Potency, µM (doses to about 102 µM), for inactives: at the top dose activity, negative = inhibition, hits mostly inhibitors. AID 504332; also: % is scaled to controls: 0 for no effect and ±100 for the full control effect; nearly all actives have a fitted effect of over 75% in size
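AlphaScreen detection with an anti-monomethyl H3K9 antibody quantified product after a 2 h room-temperature reaction containing 500 nM biotinylated H3K9 peptide, 20 µM SAM and 20 nM enzyme, which had been preincubated 15 min with compound.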
JMJD2A Tudor – inhibitors of human JMJD2A Tudor domain; hit rate 4.4% among 390,000; O75164; Potency, µM (doses to about 114 µM), without a hit: at the highest dose activity change, negative = inhibition, hits mostly inhibitors; AlphaScreen JMJD2A-Tudor / H3K4me3 peptide binding; also: % is scaled to controls: 0 for no effect and ±100 for the full control effect; nearly all actives have a fitted effect of over 50% in size
Target sequence (O75164 whole entry, looked up, the tested form may be a part): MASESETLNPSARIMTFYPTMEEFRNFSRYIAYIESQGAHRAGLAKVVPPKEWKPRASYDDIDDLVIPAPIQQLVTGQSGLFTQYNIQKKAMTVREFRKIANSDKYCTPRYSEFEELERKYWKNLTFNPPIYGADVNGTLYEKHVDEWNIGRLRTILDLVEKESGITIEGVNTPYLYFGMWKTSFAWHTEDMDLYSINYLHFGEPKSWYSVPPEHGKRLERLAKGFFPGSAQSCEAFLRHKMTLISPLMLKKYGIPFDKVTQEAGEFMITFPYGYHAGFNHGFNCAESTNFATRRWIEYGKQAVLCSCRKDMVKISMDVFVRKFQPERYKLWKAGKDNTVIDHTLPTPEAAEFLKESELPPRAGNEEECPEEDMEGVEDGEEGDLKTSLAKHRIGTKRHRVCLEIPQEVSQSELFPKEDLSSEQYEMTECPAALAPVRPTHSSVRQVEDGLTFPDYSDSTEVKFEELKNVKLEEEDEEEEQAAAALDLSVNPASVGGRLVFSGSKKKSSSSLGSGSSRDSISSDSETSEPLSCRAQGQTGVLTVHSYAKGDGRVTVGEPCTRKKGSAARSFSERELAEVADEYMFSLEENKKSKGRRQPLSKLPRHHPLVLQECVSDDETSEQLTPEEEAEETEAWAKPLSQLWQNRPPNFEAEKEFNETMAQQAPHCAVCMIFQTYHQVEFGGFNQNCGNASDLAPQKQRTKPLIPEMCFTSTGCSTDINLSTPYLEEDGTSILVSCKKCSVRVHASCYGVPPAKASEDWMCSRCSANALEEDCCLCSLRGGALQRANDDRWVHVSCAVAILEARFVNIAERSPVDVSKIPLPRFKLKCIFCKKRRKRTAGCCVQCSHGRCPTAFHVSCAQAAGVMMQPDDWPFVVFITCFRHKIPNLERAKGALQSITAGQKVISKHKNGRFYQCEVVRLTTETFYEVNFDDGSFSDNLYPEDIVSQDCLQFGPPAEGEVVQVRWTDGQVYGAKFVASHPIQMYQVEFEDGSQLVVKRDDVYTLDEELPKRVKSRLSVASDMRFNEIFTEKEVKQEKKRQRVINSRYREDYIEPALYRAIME
Sfp PPTase inh – Sfp phosphopantetheinyl transferase inhibition | Q9F4F7 | hit rate 3.5% among 310,000 | Potency, µM, for inactives: largest response in the series, negative = inhibition, hits mostly inhibitors | Biochemical Sfp PPTase activity, qHTS;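 also: the enzyme is Sfp with the accession as filed and its product quenches rhodamine fluorescence; 0% = enzyme reaction without inhibitor and -100% = no enzyme wells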
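Fluorescence-quenching assay with 15 nM Sfp, 5 uM rhodamine-CoA and 12.5 uM BHQ-2-labelled ybbR peptide in pH 7.6 Hepes/MgCl2 buffer. Enzyme was pre-incubated with compound for 15 min at room temperature. Rate was taken from the 30-min fluorescence change (525/598 nm).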
L3MBTL1 inh – L3MBTL1 (human) inhibition | AlphaScreen L3MBTL1–H3K9me1 peptide binding | Potency, µM (highest dose often 57.1 µM), for inactives: at the highest dose activity, negative = inhibition, hits mostly inhibitors | hit rate 0.66% among 230,000; also: % is scaled to controls: 0 for no effect and ±100 for the full control effect; nearly all actives have a fitted effect of over 60% in size
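Read-out is AlphaScreen signal from streptavidin donor and nickel chelate acceptor beads (10 ug/mL final each) bridging L3MBTL1 (50 nM) and biotinylated K9-monomethylated H3(1-15) peptide (75 nM), after 30 min compound exposure at room temperature.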
HP1b binding inh – HP1-beta chromodomain-methylated histone interaction inhibition; AlphaScreen HP1-beta / biotin-H3K9me3 peptide binding; Potency, µM (titrated, usually from 114 µM), without a hit: top-dose activity change, negative = inhibition, most hits filed as inhibitors; hit rate 0.56% among 390,000; AID 540317; also: nearly all actives have a fitted effect of over 70% in size
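HP1-beta protein (50 nM final) preincubated 30 min at room temperature with biotinylated H3(1-18)K9me3 peptide (50 nM) in PBS pH 7.4, 0.01% Tween-20, then compound added for 30 min. AlphaScreen streptavidin donor/nickel chelate acceptor beads (10 ug/mL final), 30 min dark, luminescence read.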
BAZ2B block – inhibitors of human BAZ2B bromodomain; AlphaScreen BAZ2B-H3K14Ac peptide displacement; AID 504333; Q9UIF8; hit rate 4.4% among 360,000; Potency, µM (doses to about 114 µM), inactives show at the top dose activity change, negative = inhibition, hits mostly inhibitors; also: % is scaled to controls: 0 for no effect and ±100 for the full control effect; nearly all actives have a fitted effect of over 60% in size
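AlphaScreen displacement: compounds (up to 110uM) incubated 30 min at room temperature with a preformed 50 nM BAZ2B/50 nM biotinylated H3K14Ac peptide complex in PBS pH 7.4 with Tween-20. Donor and acceptor beads at 10 ug/mL final added, 20 min light-protected before reading.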
Starred values were filed as active, the others as inactive; ? = inconclusive; . = no result shown; [ ] = another dose, or the depositor's remark. In the library only some 12% were active in any assay of this set; here they are far more common. Calls follow the shape of the dose curve; as a rule, active = well fitted curve in the direction sought with a large enough effect; inconclusive = small, poorly fitted or top-dose-only effect, or another doubt; inactive = no such curve, though single readings can be large; an effect the other way counts as inactive or inconclusive. Potency is read from the fitted curve at half-maximal effect.

SMILES	G9a block	JMJD2A Tudor	Sfp PPTase inh	L3MBTL1 inh	HP1b binding inh	BAZ2B block
CCc1ccc2c(c1)[C@]1(C(=O)N2)[C@@H]2C(=O)N(Cc3ccccc3)C(=O)[C@@H]2[C@@H]2CCCN21	71µM*	-32%	-7%	-12%	6%	2%
CCOC(=O)c1cc(-c2ccc(/C=C3/C(=O)NC(=O)C(C#N)=C3C)o2)ccc1Cl	35µM*	56µM*	50µM*	?	40µM*	50µM*
CC(C(=O)NC1C=CS(=O)(=O)C1)N1C(=O)/C(=C\c2ccccc2)SC1=S (stereo unspecified)	.	1%	13µM*	.	20%	?
COc1cc(/C=N/NC(=O)c2ccc3c(c2)OCCO3)c(Br)c(Br)c1O	45µM*	-14%	-19%	.	-10%[57 µM]	-27%
COC(=O)[C@H](COC(C)(C)C)NC(=O)O[C@@H]1Cc2cc(OC)ccc2O[C@H]1c1cccc(OC)c1	.	.	-15%	.	.	.
Cc1ccccc1OCC(=O)NCC(=O)OCc1ccc2ccccc2c1	.	-10%[57.1 µM]	.	.	23%[57 µM]	.
CN(C)c1ccc(Nc2nc3ccccc3n3nnnc23)cc1	3.2µM*	7.9µM*	.	.	?	3.5µM*
O=C(O)c1cccc(Sc2cc(Cl)ccc2C(=O)O)c1	-4%[0.501 µM]	89µM*	.	1%	23%	56µM*
Cc1cccc(C(=O)c2c(N)sc3c2CCC(C)C3)c1 (stereo unspecified)	45µM*	?	?	-6%	?	1%
COc1cc(N2Cc3ccccc3C2)ccc1C=O	32µM*	-23%	-4%	-12%	10%	-2%
CCOc1ccc(CNC(=O)C2CCCN(S(=O)(=O)c3ccc4c(c3)CCCC(=O)N4)C2)cc1 (stereo unspecified)	0%[59 µM]	-18%	.	.	30%	10%[57.1 µM]
O=C(NC1CC(=O)N(c2ccc(F)cc2)C1)C(c1ccccc1)c1ccccc1 (stereo unspecified)	-6%[59 µM]	-10%	.	.	54%	2%
CCC/C(=C1/C(=O)CC(C)(C)C(C(=O)OC)C1=O)N1CCCC1 (stereo unspecified)	71µM*	-26%	-5%	6%	19%	-10%
COc1cc(C(=S)N2CCOCC2)ccc1OC(=O)c1ccccc1	40µM*	-10%	-3%	.	13%	-26%
CCOC(=O)c1c(CNCCN(CC)CC)n(C)c2cc(Br)c(OC)cc12	79µM*	-31%	1%	.	-5%	?
COc1cc(NC(=O)CSc2nc3nc(C)c(Cc4ccccc4)c(C)n3n2)cc(OC)c1OC	5%[59 µM]	-22%	.	.	14%	-18%
Cc1ccc(OC(=O)c2cc(-c3ccc4c(c3)OCCO4)on2)c(C)c1	23%[59 µM]	27%	.	.	62%	11%
Oc1c(C(c2ccccc2F)N2CCN(Cc3ccccc3)CC2)sc2nc(-c3ccco3)nn12 (stereo unspecified)	-34%[59 µM]	?	.	.	31%	?
Cc1ccc(C(=O)NC(=S)Nc2ccc(Oc3ccc(Cl)cc3)cc2)cc1	-16%	-15%	11%	-1%	3%	-27%
C/C(=C(/CCO)SSCC1CCCO1)N(C=O)Cc1cnc(C)nc1N (stereo unspecified)	13µM*	-16%	.	1%	55%	6%
Cc1ccc(OCC(=O)NCCO)c(Br)c1	-32%	-14%	4%	3%	21%	4%
O=C(NC(=S)NNC(=O)c1cccs1)c1ccccc1	8.9µM*	-18%	-21%	.	11%	6%
O=c1cc(-c2ccccc2)oc2cc(O)ccc12	.	-13%	-21%	.	40%	.
CCC(Oc1ccccc1)C(=O)NC1CCCCCC1 (stereo unspecified)	4%	-5%	9%	.	61%	7%
COc1ccc(/C=N/NC(=O)CN2CCCc3ccccc32)c(OC)c1	?	50µM*	3%	.	?	50µM*
SMILES	G9a block	JMJD2A Tudor	Sfp PPTase inh	L3MBTL1 inh	HP1b binding inh	BAZ2B block
CCCc1cc(Nc2cccc(OCC)c2)n2ncnc2n1	56µM*	-1%	5%	0%	38%	8%
c1ccc2oc(C3=NCCN3)cc2c1	.	.	21%	.	.	.
COCCn1c(SCC(=O)Nc2ccc(Br)cc2)nc2c([nH]c3ccccc32)c1=O	11%[59 µM]	-8%	.	.	27%[57 µM]	6%
O=C1CC(c2ccc(O)cc2)Oc2cc(O)cc(O)c21 (stereo unspecified)	-5%	-15%	-6%	-3%	27%	-10%
CCC(=O)N1N=C(c2ccc(C)o2)CC1c1ccc(N(C)C)cc1 (stereo unspecified)	50µM*	?	-1%	-25%	-5%	?
CC(C)(C)N(C(=O)Cn1nnc(-c2ccc(F)cc2)n1)C(C(=O)NC1CCCC1)c1ccncc1 (stereo unspecified)	7.1µM*	-28%	6%	-5%	19%	4%
Cc1ccc(N/N=C/c2cccnc2)cc1	?	?	-15%	-15%	?	?
CC(=O)c1ccc(NC(=O)CCCc2nc(-c3cccc(C)c3)no2)cc1	-28%[59 µM]	-11%	.	.	39%	3%
O=C(N/N=C/c1c(O)ccc2ccccc12)Nc1ccccc1	.	-30%	.	.	41%	.
CCOc1cccc2cc(S(=O)(=O)c3ccccc3F)c(=O)oc12	-48%[59 µM]	-18%	.	.	0%	-17%
Cc1ccccc1N=Nc1c(C)[nH]n(C(N)=S)c1=O	?	?	-10%	6%	?	-1%
CC(C)OCCCNC(=O)C(=O)Nc1ccc2nc3n(c(=O)c2c1)CCCCC3	2%[59 µM]	-7%	.	.	14%	-4%
